Sampled rows, rich in hits. Any-hit rate of the full collection: about 3.3%.
ERb coact inh: ER-beta (human) coactivator binding inhibition | Q92731 | TR-FRET ER-beta LBD / SRC1-Cy5 peptide binding; receptor agonist-loaded with 1 µM estradiol | inhibition, % at 25.6 µM | 86,000 compounds, 1.3% hits | AID 633;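 active = compounds whose percent inhibition of the receptor-coactivator binding signal exceeds about 50% in the single-dose screen, limit read from the data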
Smad3 FoxH1 inh: Smad3 (human) transcription factor binding inhibition | P84022 | TR-FRET Smad3/Dy647-FoxH1 peptide binding, europium anti-His | inhibition, % at 25 µM | 88,000 compounds, 0.29% hits;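 active = compounds that reduce the energy-transfer binding signal between the protein and its labelled peptide by more than half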
Target sequence (P84022 whole entry, looked up): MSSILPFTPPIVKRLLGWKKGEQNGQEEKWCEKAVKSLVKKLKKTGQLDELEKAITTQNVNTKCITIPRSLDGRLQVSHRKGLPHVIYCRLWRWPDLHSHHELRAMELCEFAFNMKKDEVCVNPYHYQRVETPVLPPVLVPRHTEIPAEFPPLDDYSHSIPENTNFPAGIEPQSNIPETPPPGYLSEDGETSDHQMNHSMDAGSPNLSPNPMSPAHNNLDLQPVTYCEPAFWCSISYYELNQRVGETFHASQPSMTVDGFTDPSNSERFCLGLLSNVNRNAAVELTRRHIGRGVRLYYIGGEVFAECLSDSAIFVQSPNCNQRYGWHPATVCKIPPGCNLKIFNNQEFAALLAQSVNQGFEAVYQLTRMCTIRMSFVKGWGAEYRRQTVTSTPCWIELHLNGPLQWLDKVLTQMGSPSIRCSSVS
ERa SRC1 pot: ER-alpha (human) coactivator binding potentiation. P03372. TR-FRET ERalpha-LBD/SRC-Cy5 coactivator binding, 2 h; 100 = basal binding, no effect. coactivator binding (% of control), % at 25.6 µM. 86,000 compounds, 1.3% hits; in the data active = activity above about 200%;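 note: binding measured in presence of low estradiol as agonist stimulus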
FAK inh: inhibitors of human focal adhesion kinase | biochemical FAK kinase activity assay | inhibition, %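 (tested at 7 µM)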 | 97,000 compounds, 0.84% hits | AID 727
ERa SRC1 inh: blocks coactivator binding to human estrogen receptor alpha; 86,000 compounds, 1.7% hits; TR-FRET ER-alpha LBD / SRC-1 peptide, estradiol-bound; inhibition, % at 25.6 µM; in the data active = inhibition above about 50%
FAK inh confirm: FAK (human) inhibition confirmed; shares compounds with FAK inh; FAK kinase biochemical inhibition assay; inhibition, % at 7 µM; 750 compounds, 28% hits; AID 794
Of the large screens only hits and unclear results are named; the others gave an inactive call (follow-up assays come after a bar, where shown); [ ] = dose if it differs, or a comment. Cut-off read from the data, not from the text of the source, unless noted: active = inhibition above about 19%; inactive = the rest.

CC(C)=C[C@H]1[C@H](C(=O)OCc2cc3c(cc2Cl)OCO3)C1(C)C	none (no result: ERb coact inh, ERa SRC1 pot, FAK inh, ERa SRC1 inh)
CN(C)c1ccc(NC(=O)CN2C(=O)CN=C(c3ccccc3)c3ccccc32)cc1	ERb coact inh 53[fluorescence artefact?]
Clc1cccc(Cl)c1C1N2CCCN12 (stereo not given)	ERb coact inh 81[fluorescence artefact?]
CC12CN3CC(C)(CN(C1)C31CCSCC1)C2=O	none
CCOc1ccccc1-n1c(O)c(C=Nc2ccc(N(CC)CC)cc2)c(=O)[nH]c1=O	ERa SRC1 inh 62[fluorescence artefact?] (no result: FAK inh)
C[C@@H]1O[C@H](OC2[C@@H](O)[C@H](O)C(O)[C@H](O)[C@H]2O)[C@@H](N)C[C@H]1N=C(N)C(=O)O (stereo not given in full)	none (no result: ERb coact inh, ERa SRC1 pot, FAK inh, ERa SRC1 inh)
O=C(O)C[C@H]1OCC=C2CN3CC[C@]45C6=CC(=O)C(=O)C([N+](=O)[O-])=C6N[C@H]4[C@H]1[C@H]2C[C@H]35	Smad3 FoxH1 inh 58 (no result: ERb coact inh, ERa SRC1 pot, FAK inh, ERa SRC1 inh)
CN(C)c1ccc(NC(=O)CN2C(=O)CN=C(c3ccccc3)c3cc(Cl)ccc32)cc1	none
C[C@@H]1O[C@H](O[C@H]2C[C@@H](O)[C@]3(CO)[C@@H]4[C@@H](O)C[C@]5(C)[C@@H](C6=CC(=O)OC6)CC[C@@]5(O)[C@H]4CC[C@@]3(O)C2)[C@@H](O)[C@H](O)[C@H]1O	none (no result: ERb coact inh, ERa SRC1 pot, FAK inh, ERa SRC1 inh)
C=CCOc1ccc(CC2C(=O)N(C)C(=O)N(C)C2=O)cc1	ERa SRC1 inh 57
CCOC(=O)N(C)c1ccc(C(O)(C(=O)OCC)C(F)(F)F)cc1 (stereo not given)	none
COc1ccc(C(=O)O[C@@H]2CC[C@@]3(C)[C@@H]4CC[C@@H]5[C@@]6(O)C[C@@H](O)[C@@]7(O)[C@@H](CN8C[C@H](C)CC[C@H]8[C@]7(C)O)[C@]6(O)C[C@@]53O[C@@]42O)cc1OC	none (no result: ERb coact inh, ERa SRC1 pot, FAK inh, ERa SRC1 inh)
CC(=O)O/C(=C1\C[C@@H]2[C@H]3CC=C4C[C@@H](OC(C)=O)CC[C@]4(C)[C@@H]3CC[C@@]2(C)C1=O)C(F)(F)F	none (no result: ERb coact inh, ERa SRC1 pot, FAK inh, ERa SRC1 inh)
O=C(CSc1ccccc1)N1CCC2(CC1)OCCO2	none
Nc1c(C(=O)NCc2ccco2)c2nc3ccccc3nc2n1Cc1ccc(F)cc1	none
CCCCn1c(NC(=O)c2ccco2)c(C(=O)OCC)c2nc3ccccc3nc21	FAK inh 27 | FAK inh confirm inactive
Nc1cc[c]([Hg])cc1.Nc1nc2c(ncn2[C@H]2O[C@H](CO)[C@@H](O)[C@@H]2O)c(=[SH+])[nH]1	Smad3 FoxH1 inh 73 (no result: ERb coact inh, ERa SRC1 pot, FAK inh, ERa SRC1 inh)
CC(C)OCCCNC(=O)c1c(N)n(CC2CCCO2)c2nc3ccccc3nc12 (stereo not given)	none
C/C(N[O-])=C(\C)[N+]([O-])=[Rh][Cl].CC(=N\[O-])/C(C)=N/[O-].c1ccc([PH+](c2ccccc2)c2ccccc2)cc1	none (no result: ERb coact inh, ERa SRC1 pot, FAK inh, ERa SRC1 inh)
COc1cc2c(cc1OC)[C@@]13CCN4C=C5CCO[C@H]6CC(=O)N2[C@H]1[C@H]6[C@H]5C[C@H]43	none (no result: ERb coact inh, ERa SRC1 pot, FAK inh, ERa SRC1 inh)
C[C@]12CC[C@H](O)C[C@@H]1CC[C@H]1[C@H]2CC[C@@]2(C)[C@H](C3=CC(=O)OC3)[C@H](O)C[C@]12O	none (no result: ERb coact inh, ERa SRC1 pot, FAK inh, ERa SRC1 inh)
COc1ccc(OCC(=O)Nc2ccc(Cl)cc2C(=O)c2ccccc2)cc1	FAK inh 25 (no result: ERb coact inh, Smad3 FoxH1 inh, ERa SRC1 pot, ERa SRC1 inh) | FAK inh confirm inactive
C[C@H]1CCCC(=O)CCC/C=C/c2cc(O)cc(O)c2C(=O)O1	FAK inh 35 | FAK inh confirm 31
COC1=C(C)C(=O)c2c(c(COC(N)=O)c3n2C[C@@H]2[C@H]3N2C)C1=O (stereo not given in full)	none (no result: ERb coact inh, ERa SRC1 pot, FAK inh, ERa SRC1 inh)
O=C1CN=C(c2cccs2)c2c(sc3c2CCCC3)N1	ERb coact inh 64[fluorescence artefact?]
CC12CN3CC(C)(CN(C1)C3c1ccncc1)C2=O (stereo not given)	ERb coact inh 93[fluorescence artefact?]
O=C(c1ccc(CS(=O)(=O)c2ccccc2)o1)N1CCC2(CC1)OCCO2	ERb coact inh 74[fluorescence artefact?]
CCCCOCCCn1c(N)c(C(=O)OCCOC)c2nc3ccccc3nc21	none
O=C(c1ccc2nc(-c3ccco3)c(-c3ccco3)nc2c1)N1CCC2(CC1)OCCO2	ERb coact inh 76[fluorescence artefact?], ERa SRC1 inh 56[fluorescence artefact?] (no result: FAK inh)
CN(C)CCC(C#N)(c1ccccc1)c1ccccc1	none (no result: ERb coact inh, ERa SRC1 pot, FAK inh, ERa SRC1 inh)
O=C(NCC1CC1)[C@@H]1C2c3ccccc3C(c3ccccc32)[C@@H]1C(=O)O	none (no result: ERb coact inh, ERa SRC1 pot, FAK inh, ERa SRC1 inh)
C[C@H](c1ccccc1)N1CCN([C@@H](C)c2ccccc2)CC1	none (no result: ERb coact inh, ERa SRC1 pot, FAK inh, ERa SRC1 inh)
Nc1nc(N)c(N=Nc2ccc([As](=O)(O)O)c(O)c2)c(N)n1	Smad3 FoxH1 inh 84 (no result: ERb coact inh, ERa SRC1 pot, FAK inh, ERa SRC1 inh)
COCC(C)OC(=O)c1c(N)n(Cc2ccco2)c2nc3ccccc3nc12 (stereo not given)	ERb coact inh 58[fluorescence artefact?]
CCCNC(=O)c1c(N)n(CC2CCCO2)c2nc3ccccc3nc12 (stereo not given)	Smad3 FoxH1 inh 61
C1C[C@@H]2CN(CCCN3CCOCC3)[C@H](C1)O2	none (no result: ERb coact inh, ERa SRC1 pot, FAK inh, ERa SRC1 inh)
Cc1c(C(=O)N2CCC3(CC2)OCCO3)oc2ccccc12	none
Cc1nc2cc(C(=O)N3CCC4(CC3)OCCO4)ccc2n1-c1cccc(F)c1	none
CN(C)CS/C(N)=N/[C@H](O)C(Cl)(Cl)Cl	Smad3 FoxH1 inh 54 (no result: ERb coact inh, ERa SRC1 pot, FAK inh, ERa SRC1 inh)
O=C(C1CCC(=O)N1Cc1ccccc1Cl)N1CCC2(CC1)OCCO2 (stereo not given)	ERa SRC1 pot 809[fluorescence artefact?]
CCOc1ccccc1N1C(=O)NC(=O)C(CCc2ccncc2)(CCc2ccncc2)C1=O	ERa SRC1 pot 384
Cn1c(=O)cc(SCC(=O)N2CCC3(CC2)OCCO3)c2ccc(Cl)cc21	Smad3 FoxH1 inh 56[fluorescence artefact?]
O=[As](O)(O)c1ccc(N=Nc2ccc([As](=O)(O)O)cc2)cc1	none (no result: ERb coact inh, ERa SRC1 pot, FAK inh, ERa SRC1 inh)
Cc1c(C(=O)N2CCC3(CC2)OCCO3)oc2ccc(S(=O)(=O)N3CCOCC3)cc12	Smad3 FoxH1 inh 67
CC1=CC(=C2C(=O)NC(=S)NC2=O)C=C(C(F)(F)F)N1C	ERb coact inh 63[fluorescence artefact?], ERa SRC1 inh 52[fluorescence artefact?]
CCNC(C)(C)[C@@H](SS)c1ccc(Br)cc1	Smad3 FoxH1 inh 96 (no result: ERb coact inh, ERa SRC1 pot, FAK inh, ERa SRC1 inh)
COC(=O)C(O)(c1ccc(N(C)C(=O)OC(C)C)cc1)C(F)(F)F (stereo not given)	ERb coact inh 68
COc1ccc(Cn2c(N)c(C(=O)NCc3ccco3)c3nc4ccccc4nc32)cc1	ERa SRC1 inh 73
CCOC(=O)c1c(N)n(Cc2ccco2)c2nc3ccccc3nc12	none
O=S(=O)(O)/C(=C\c1ccccc1)c1ccccc1 (tested in a mixture with another compound)	none (no result: ERb coact inh, ERa SRC1 pot, FAK inh, ERa SRC1 inh)

Screening results deposited in PubChem by several laboratories.
